Experimental findings from ChEMBL document CHEMBL1157539, “Thousands of chemical starting points for antimalarial lead identification” (Nature, 2010) are described below.

The first test concerns Plasmodium falciparum. Put plainly: GSK_TCMDC: Inhibition of Plasmodium falciparum 3D7 in whole red blood cells, using parasite LDH activity as an index of growth. Test compounds present at 2uM. In kind it is functional.
`C=CCn1c(Sc2ccc(C#N)c([N+](=O)[O-])c2)nnc1-c1ccc(Cl)cc1` came in with an Inhibition of 97%.
`Cc1ccc(C(=O)Nc2ccc(F)c(F)c2F)cc1S(=O)(=O)N1CCCCC1` gave an Inhibition of 92%.
For `O=C(Nc1cc(Cl)ccc1O)c1cc(-c2ccccc2O)no1`, the Inhibition was 95%.

A further test relates to Plasmodium falciparum. Kind of test: GSK_TCMDC: Inhibition of Plasmodium falciparum Dd2 in whole red blood cells, using parasite LDH activity as an index of growth. Test compounds present at 2uM. In kind it is functional.
As to `CC(C)c1ccc(NC(=O)N[C@H]2CCN(CCCCCNC(=O)/C=C/c3ccc(Cl)c(Cl)c3)C2)cc1`, the Inhibition is recorded as 14%.
Still for that read-out and setting: next, `Cl.O=C(Nc1ccc(C(=O)OCC2CCCN3CCCCC23)cc1)c1ccc([N+](=O)[O-])cc1` (stereo not drawn): 25%; `Cc1ccc2c(N/N=C/c3ccccc3[N+](=O)[O-])cc(C)nc2c1`: 100%.
With `O=C(Nc1cccc(CN2CCCN(Cc3cccnc3)CC2)c1)c1cc2ccccc2s1.O=C(O)C(F)(F)F`, the Inhibition stood at 28%.
In turn, `CCOc1cc(Cc2cnc(N)nc2N)cc(OCC)c1O` registered an Inhibition of 0%.
`O=C(O)C(F)(F)F.O=[N+]([O-])c1cccc(CNCC2CCN(Cc3ccc(-c4ccccc4)cc3)CC2)c1` yielded an Inhibition of 91%.
The same measure, in the same setting: next, `CCCNCc1c(O)ccc2c(CNCCC)c(O)ccc12.Cl`: 9%.
Take `CC(=O)N(C)c1ccc(C(=O)Nc2cccc(-c3cccc(-c4nc5cccc(C)c5[nH]4)c3)c2)cc1`: the Inhibition stood at 30%.
In turn, `Cc1cc(C(=O)CSc2nc3ccccc3n2-c2ccccc2)c(C)n1C1CCS(=O)(=O)C1` (stereo not drawn) showed an Inhibition of 0%.
For `CN1CCC[C@@H](Oc2cc3c(cc2Br)CCN3C(=O)Nc2ccc(-c3ccncc3)c(Cl)c2)C1`, the Inhibition is 64%.
Regarding `COC(=O)c1cc2cccc(NC[C@@H](C)NC[C@H](O)c3cccc(Cl)c3)c2[nH]1`, the Inhibition stood at 99%.
`COc1ccccc1/C=C/C(=O)NCCC1CCN(CCCCCNC(=O)/C=C/c2ccc(Cl)c(Cl)c2)CC1` had an Inhibition of 0%.
`CCn1nc(C(=O)NC2CCOc3ccccc32)c2ccccc2c1=O` (stereo not drawn) displayed an Inhibition of 59%.
On to `CC(C)[C@@H](NC(=O)NC1CCC(CCN2C3CCC2CC(OC(=O)C(CO)c2ccccc2)C3)CC1)C(O)(c1ccccc1)c1ccccc1` (stereo partly drawn), for which the Inhibition came out at 56%.
With `O=C(NCCCCCN1CCC(c2c[nH]c3ccccc23)C1)Nc1ccc(Cl)c(Cl)c1` (stereo not drawn), the Inhibition is listed as 19%.
The same measure, in the same setting: with `O=C(CNC(=O)c1ccc(O)cc1)Nc1cccc(-c2cccc(-c3nc4cc(C(F)(F)F)ccc4[nH]3)c2)c1` the figure was 28%; with `CCCCN(Cc1cnccc1-c1ccc(Br)cc1)c1ccc(C(O)(C(F)(F)F)C(F)(F)F)cc1.O=C(O)C(F)(F)F`, 45%; with `Cc1c(CN2CCC(N3CCC(C(=O)NC4CC4)CC3)CC2)[nH]c2c(Cl)cccc12`, 3%.
For the compound `CC(C)c1ccc(CN2CCCCC(NC(=O)c3cc(-c4ccccc4F)cs3)C2)cc1.O=C(O)C(F)(F)F` (stereo not drawn), the Inhibition worked out at 84%.
The same measure, in the same setting: with `COc1ccc2[nH]cc(C3CCN(CCCCCNC(=O)c4ccc(-c5ccccc5)cc4)CC3)c2c1` the figure was 16%; with `CCOC(=O)c1ccc(NC(=O)Nc2ccc(-c3cccc(-c4nc5cc(F)ccc5[nH]4)c3)cc2)cc1`, 100%.
For the compound `CN(C)CCn1c(=N)n(CC(O)c2ccc(Cl)c(Cl)c2)c2ccccc21.Cl` (stereo not drawn), the Inhibition was 6%.
The same measure, in the same setting: with `Cc1cc(C)c2cc(CNCCCNc3nc4ccccc4[nH]3)[nH]c2c1` the figure was 0%.
`N#Cc1cc(C(=O)c2cc(Br)ccc2O)cn(C2CCCCC2)c1=O` had an Inhibition of 9%.
Same read-out and setting: next, `O=C(/C=C/c1ccc(Cl)cc1)NCCCCCN1CCC(C(=O)Nc2ccc(Cl)cc2)CC1`: 0%; `CC(=O)c1ccc(NC(=O)NNC(=O)c2ccc(CCN3CCC(c4nc(COCC(F)(F)F)c(-c5ccc(F)cc5)o4)CC3)cc2)cc1`: 27%; `Cc1cc(N2CCCC2)nc(Nc2ccc(NC(=O)C(C)C)cc2)n1`: 36%.
As for `Nc1c2c(nc3ccc(Oc4ccc(Br)cc4Br)cc13)CCCC2`, the Inhibition came out at 47%.
Compound `Cc1cc(C)c(S(=O)(=O)N2CCCCC(c3cccc(C(F)(F)F)c3)=N2)c(C)c1` returned an Inhibition of 95%.
As to `COC[C@H]1CCCN1Cc1ccc(-c2ccc(-c3nc4ccccc4[nH]3)s2)cc1`, the Inhibition was 58%.
`Br.CCCCCCCCc1c(C)nc(C)c(Br)c1O` returned an Inhibition of 92%.
Compound `N=C(N)c1ccc(NCc2cccc(C(=O)O)c2)cc1.O=C(O)C(F)(F)F` displayed an Inhibition of 79%.
The compound `CN(CCCCCN1CCC(NC(=O)Nc2ccc(Oc3ccccc3)cc2)C1)C(=O)/C=C/c1ccc(Cl)c(Cl)c1` (stereo not drawn) came in with an Inhibition of 14%.
The compound `O=C(c1c(-c2[nH]c3ccccc3c2C(=O)C(F)(F)F)[nH]c2ccccc12)C(F)(F)F` yielded an Inhibition of 99%.
On to `FC(F)(F)c1ccc2[nH]c(-c3ccc(-c4ccc(CNCCc5ccncc5)cc4)cc3)nc2c1.O=C(O)C(F)(F)F`, for which the Inhibition was 100%.
